PubChem BioAssay (NCATS)
Unmarked numbers belong to inactive results. Records with an inconclusive call do not appear. The source made the active and inactive calls. Unless noted, the call rests on the fitted dose curve; in most records, active means well fitted curve in either direction with a large enough effect (not every such curve was filed as active); inconclusive means small, poorly fitted or top-dose-only effect, or another doubt; inactive means flat fitted curve, though single readings scatter.

Assays:
[1] = AP1 Signaling Pathway (AID 357); details: ME-180 AP-1-bla reporter, EGF-induced, beta-lactamase ratio, 5 h; at 17.2 µM (top of the series) unless noted;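 further: ME-180 reporter cells stimulated with EGF at its EC50 level; on the % scale 0 is the no-effect control and ±100 the full control effect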
Procedure, shortened: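 A ratiometric CCF4 readout (405 nm excitation; 460 and 530 nm emission) quantified AP-1-driven beta-lactamase in ME-180 cells after 5 h with compound and EC50 EGF; AC50 values were derived for activators and inhibitors.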

[2] = NFAT Signaling Pathway (AID 444); details: Jurkat NFAT-bla M1, carbachol, beta-lactamase ratio, 5 h; at 17.2 µM (top of the series) unless noted;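 further: carbachol stimulus at about its EC50 of 1 µM final; on the % scale 0 is the no-effect control and ±100 the full control effect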
Procedure, shortened: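 Jurkat cells with NFAT-driven β-lactamase reporter and co-expressed M1 receptor, stimulated with carbachol (final 1 uM, ~EC50), compound titration, 5 h at 37 °C. CCF4 loaded 1 h at RT; 460/530 nm ratio gave %activity and AC50.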

[3] = Stat Signaling Pathway (AID 446); details: ME-180 SIE beta-lactamase reporter, IL-6 stimulated, 5 h; at 17.2 µM (top of the series) unless noted;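 further: ME-180 cervical cancer cells given 40 pM IL-6 alongside compound; SIE-controlled beta-lactamase reporter measured as 460/530 nm FRET emission ratio; on the % scale 0 is the no-effect control and ±100 the full control effect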
Procedure, shortened: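 Screening format detects activators and inhibitors alike: ME-180 SIE-bla cells stimulated at 40 pM IL-6 for 5 hrs with compound, then dual-emission beta-lactamase read at 405 nm excitation.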

[4] = target: Cytochrome P450 1A2 (Homo sapiens) (UniProt P05177); test: p450-cyp1a2 (AID 410; calls by dose curve; further: potency means the concentration at half of the fitted maximal effect;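 on activity change, negative = inhibition: -100% = full effect of reference inhibitor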)
Procedure, shortened: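 20nM CYP1A2 with 100uM Luciferin-ME (at Km) in 100mM KPO4; compound preincubated 10 min, NADPH regeneration added, 60 min at room temperature. Luciferin quantified by luminescence after detection reagent; normalized to 57 uM furafylline.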

[5] = target: Glucocorticoid receptor (Homo sapiens) (UniProt P04150); test: GR-GFP Redistribution (AID 450;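 active means compounds whose dose series gives a full or clear partial fitted curve of increased nuclear translocation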; further: potency means the concentration at half of the fitted maximal effect)
[6] = target: Mitogen-activated protein kinase 10 (Mus musculus) (UniProt Q61831); test: JNK3 AlphaScreen Assay (AID 530);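 further: kinase came from lysate of stimulated human HepG2 cells; signal reports phosphorylation of biotinylated GST-cJun 1-79 at Ser73 with 10 µM ATP; on the % scale 0 is the no-effect control and ±100 the full control effect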
Procedure, shortened: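 Pre-activated (IL-1β/TNFα) JNK3 in HepG2 lysates phosphorylates biotin-GST-cJun(1-79), 10 uM ATP; anti-phospho-cJun(Ser73) AlphaScreen read at room temperature, pH 7.6 Tris buffer. Compounds pre-incubated 15 min as titrations.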

[7] = target: 3',5'-cyclic-AMP phosphodiesterase 4B (Homo sapiens) (UniProt Q07343); test: qHTS Assay for Inhibitors of PDE-IV (AID 607; active means well fitted activation curve with a large enough effect in the main read-out, with a control signal flat, not every such curve was filed as active; further: % of control where 0% means no effect)
Procedure, shortened: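 The readout is membrane depolarisation from a cAMP-sensing CNG channel, detected with a potential dye at ex 535/em 590. Cells were HEK293-derived (endogenous PDE-IV) at 1000 cells/well, titrated up to 22.9 uM final.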

[8] = qHTS Assay for Identification of Small Molecule Antagonists for NFkB Signaling Pathway (AID 895; active means well fitted inhibition curve with a large enough effect in the signal ratio, with a control signal flat, not every such curve was filed as active; the % refers to the signal ratio; further: on the % scale 0 is the no-effect control and ±100 the full control effect)
Procedure, shortened: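 ME-180 NFkB-bla cells (beta-lactamase under NFkB response element), plated overnight, treated with compound then 10 pM TNF alpha (about EC50) for 5 hrs at 37 C. LiveBLAzer FRET read at 460/530 nm emission, 405 nm excitation.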

[9] = target: Muscarinic acetylcholine receptor M1 (Rattus norvegicus) (UniProt P08482); test: qHTS Assay for Antagonists of Acetylcholine Muscarinic M1 Receptor: Kinetic Measurement of Intracellular Calcium Response (AID 943; active means well fitted curve in the direction sought with a large enough effect; an effect the other way counts as inactive or inconclusive; further: potency means the concentration at half of the fitted maximal effect; nearly all actives have a fitted effect of over 75% in size)
Procedure, shortened: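 CHO cells expressing rat M1 receptor, Fluo-4 loaded, preincubated 10 min with compound, then stimulated with EC80 carbachol (100 nM final). Kinetic calcium fluorescence over 4 min; response taken as peak over basal signal.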

[10] = target: Muscarinic acetylcholine receptor M1 (Rattus norvegicus) (UniProt P08482); test: qHTS Assay for Antagonists of Acetylcholine Muscarinic M1 Receptor: Measurement of IP-One Response (AID 944; active means well fitted curve in the direction sought with a large enough effect; an effect the other way counts as inactive or inconclusive; further: potency means the concentration at half of the fitted maximal effect; nearly all actives have a fitted effect of over 75% in size)
Procedure, shortened: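 CHO cells stably expressing rat M1, pretreated 10 min with compound, then stimulated 30 min with carbachol at EC80 (200 nM) in LiCl-containing buffer pH 7.4; IP1 accumulation read by HTRF competition (665/620 nm).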

[11] = target: Pyruvate kinase (Leishmania mexicana) (UniProt Q27686); test: qHTS Validation Assay for Inhibitors of Leishmania Mexicana Pyruvate Kinase (AID 945; active means well fitted curve in the direction sought with a large enough effect; an effect the other way counts as inactive or inconclusive;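 further: 0% = DMSO only neutral control wells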)
Procedure, shortened: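 LmPYK E451W 0.2 nM; 0.5 mM PEP, 0.1 mM ADP, 7 mM MgCl2, 50 mM KCl, imidazole pH 7.2, 0.01% Tween 20, 0.05% BSA; 1 h RT; PKLight luminescence; DMSO-normalized.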

[12] = target: Pyruvate kinase PKM (Homo sapiens) (UniProt P14618); test: qHTS Assay for Activators of Human Muscle Pyruvate Kinase (AID 954; active means well fitted curve in the direction sought with a large enough effect, not every such curve was filed as active;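 further: 0% = uninhibited enzyme and -100% = no enzyme or full thiadiazolimine inhibition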)
Procedure, shortened: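 Reaction: 0.1 nM purified PKM2 with 0.5 mM phosphoenolpyruvate and 0.1 mM ADP, room temperature, 1 h. Readout: luciferase-based ATP luminescence after stop reagent. Activators judged against a 0.3 nM enzyme column.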

[13] = target: Alpha-galactosidase A (Homo sapiens) (UniProt P06280); test: Counterscreen for Glucocerebrosidase Inhibitors: qHTS Assay for Human alpha-Galactosidase at pH 4.5 (AID 992; active means well fitted curve in the direction sought with a large enough effect; an effect the other way counts as inactive or inconclusive; further: 0% is about no effect)
Procedure, shortened: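 Concentration-response curves (0.7 nM to 77 uM final) were modeled with the Hill equation to give AC50. Reactions: 2 nM enzyme, 80 uM fluorogenic alpha-galactoside, pH 4.5 citric acid buffer, 20 min, room temperature.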

[14] = target: alpha-glucosidase (Oryza sativa, rice) (UniProt Q653V4); test: Counterscreen for Glucocerebrosidase Inhibitors: qHTS Assay for Rice alpha-Glucosidase at pH 5.0 (AID 997; active means well fitted curve in the direction sought with a large enough effect; an effect the other way counts as inactive or inconclusive;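 further: 0% = full activity with enzyme and -100% = basal without enzyme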)
Procedure, shortened: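 Rice alpha-glucosidase (4 nM final) with 400 uM 4-methylumbelliferyl-alpha-D-glucopyranoside in citrate buffer pH 5.0, 20 min at room temperature, stopped at pH 10; fluorescence 365/440 nm, compounds 0.7 nM–77 uM, AC50 from Hill fits.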

[15] = target: Glucocorticoid receptor (Homo sapiens) (UniProt P04150); test: GR-EFC Redistribution (AID 451; calls by dose curve; further: potency means the concentration at half of the fitted maximal effect); details: CHO-K1 GR-EFC translocation, beta-gal luminescence, 2 h
Procedure, shortened: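 CHO-K1 cells expressing nuclear EA and GR-ED fragments of b-gal; compounds titrated up to 46 uM final, 2 h at 37 C. GR nuclear translocation read as complemented b-gal luminescence after 1 h RT detection.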

[16] = qHTS Assay for Identification of Small Molecule Agonists for Thrombopoietin (TPO) Signaling Pathway (AID 917; active means well fitted curve in the direction sought with a large enough effect; an effect the other way counts as inactive or inconclusive; further: on the % scale 0 is the no-effect control and ±100 the full control effect)
Procedure, shortened: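 Murine Ba/F3 cells expressing human TPO receptor and GPIIb-promoter luciferase, IL-3-starved overnight, given compound plus TPO at 26 pM (EC50). After 24 h at 37 C, 5% CO2, luminescence read.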

Chain of Pyruvate kinase (Leishmania mexicana) (Q27686 2-499 E452W): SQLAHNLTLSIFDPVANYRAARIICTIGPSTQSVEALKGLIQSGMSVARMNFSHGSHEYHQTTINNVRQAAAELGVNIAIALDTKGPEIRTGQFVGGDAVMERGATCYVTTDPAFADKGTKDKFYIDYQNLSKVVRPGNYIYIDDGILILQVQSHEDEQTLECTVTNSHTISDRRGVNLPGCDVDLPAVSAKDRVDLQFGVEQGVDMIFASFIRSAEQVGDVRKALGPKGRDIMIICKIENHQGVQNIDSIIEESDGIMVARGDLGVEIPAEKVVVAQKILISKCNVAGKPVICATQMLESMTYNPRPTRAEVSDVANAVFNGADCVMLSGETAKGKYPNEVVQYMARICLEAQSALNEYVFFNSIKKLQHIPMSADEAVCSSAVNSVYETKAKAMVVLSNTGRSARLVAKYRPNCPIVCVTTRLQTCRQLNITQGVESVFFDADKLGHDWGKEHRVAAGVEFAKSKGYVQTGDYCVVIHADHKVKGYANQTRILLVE
Chain of Glucocorticoid receptor (Homo sapiens) (P04150 whole entry, looked up, the tested form may be a part): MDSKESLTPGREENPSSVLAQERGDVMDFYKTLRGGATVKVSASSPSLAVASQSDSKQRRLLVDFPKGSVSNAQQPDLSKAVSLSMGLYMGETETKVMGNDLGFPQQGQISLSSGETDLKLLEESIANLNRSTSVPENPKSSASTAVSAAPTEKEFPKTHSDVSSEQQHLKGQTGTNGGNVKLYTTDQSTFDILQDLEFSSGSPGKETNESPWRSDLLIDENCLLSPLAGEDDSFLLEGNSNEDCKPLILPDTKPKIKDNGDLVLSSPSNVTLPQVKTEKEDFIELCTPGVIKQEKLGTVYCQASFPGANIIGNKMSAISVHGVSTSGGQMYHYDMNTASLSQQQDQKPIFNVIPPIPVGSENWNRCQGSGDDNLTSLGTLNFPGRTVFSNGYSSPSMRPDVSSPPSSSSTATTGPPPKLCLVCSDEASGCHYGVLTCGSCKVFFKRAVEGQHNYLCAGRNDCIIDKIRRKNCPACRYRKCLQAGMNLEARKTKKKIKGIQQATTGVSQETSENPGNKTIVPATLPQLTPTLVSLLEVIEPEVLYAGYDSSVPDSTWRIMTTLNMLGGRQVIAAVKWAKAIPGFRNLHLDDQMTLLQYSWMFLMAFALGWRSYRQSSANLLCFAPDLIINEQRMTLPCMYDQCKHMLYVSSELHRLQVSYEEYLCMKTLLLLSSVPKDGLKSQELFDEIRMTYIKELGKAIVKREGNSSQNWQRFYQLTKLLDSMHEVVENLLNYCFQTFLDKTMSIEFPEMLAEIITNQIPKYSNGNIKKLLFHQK
Chain of Pyruvate kinase PKM (Homo sapiens) (P14618 whole entry, looked up): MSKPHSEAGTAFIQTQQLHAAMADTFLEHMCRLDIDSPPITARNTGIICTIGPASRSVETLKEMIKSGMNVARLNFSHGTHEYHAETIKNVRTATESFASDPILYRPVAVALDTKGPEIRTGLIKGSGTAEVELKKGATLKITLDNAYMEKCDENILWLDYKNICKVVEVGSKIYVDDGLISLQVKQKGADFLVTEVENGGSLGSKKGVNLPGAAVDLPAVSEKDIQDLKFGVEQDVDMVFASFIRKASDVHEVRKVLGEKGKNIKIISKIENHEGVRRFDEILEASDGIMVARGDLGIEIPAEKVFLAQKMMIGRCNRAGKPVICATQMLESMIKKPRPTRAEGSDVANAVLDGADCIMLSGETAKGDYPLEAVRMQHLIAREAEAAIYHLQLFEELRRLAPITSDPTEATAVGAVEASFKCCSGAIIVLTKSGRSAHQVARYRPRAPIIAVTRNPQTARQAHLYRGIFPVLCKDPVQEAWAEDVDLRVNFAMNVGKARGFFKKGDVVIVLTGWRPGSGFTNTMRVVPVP
Chain of Alpha-galactosidase A (Homo sapiens) (P06280 whole entry, looked up): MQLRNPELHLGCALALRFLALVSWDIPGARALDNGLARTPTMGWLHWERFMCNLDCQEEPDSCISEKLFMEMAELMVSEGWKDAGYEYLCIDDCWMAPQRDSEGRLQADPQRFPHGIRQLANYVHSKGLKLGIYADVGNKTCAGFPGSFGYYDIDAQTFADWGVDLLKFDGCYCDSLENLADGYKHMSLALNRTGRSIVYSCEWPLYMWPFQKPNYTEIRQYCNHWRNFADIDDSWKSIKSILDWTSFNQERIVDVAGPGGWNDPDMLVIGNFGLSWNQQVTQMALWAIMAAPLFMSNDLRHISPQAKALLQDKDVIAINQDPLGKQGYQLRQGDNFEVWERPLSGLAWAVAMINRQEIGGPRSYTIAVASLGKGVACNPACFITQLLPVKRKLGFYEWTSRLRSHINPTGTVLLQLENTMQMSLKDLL
Chain of 3',5'-cyclic-AMP phosphodiesterase 4B (Homo sapiens) (Q07343 whole entry, looked up): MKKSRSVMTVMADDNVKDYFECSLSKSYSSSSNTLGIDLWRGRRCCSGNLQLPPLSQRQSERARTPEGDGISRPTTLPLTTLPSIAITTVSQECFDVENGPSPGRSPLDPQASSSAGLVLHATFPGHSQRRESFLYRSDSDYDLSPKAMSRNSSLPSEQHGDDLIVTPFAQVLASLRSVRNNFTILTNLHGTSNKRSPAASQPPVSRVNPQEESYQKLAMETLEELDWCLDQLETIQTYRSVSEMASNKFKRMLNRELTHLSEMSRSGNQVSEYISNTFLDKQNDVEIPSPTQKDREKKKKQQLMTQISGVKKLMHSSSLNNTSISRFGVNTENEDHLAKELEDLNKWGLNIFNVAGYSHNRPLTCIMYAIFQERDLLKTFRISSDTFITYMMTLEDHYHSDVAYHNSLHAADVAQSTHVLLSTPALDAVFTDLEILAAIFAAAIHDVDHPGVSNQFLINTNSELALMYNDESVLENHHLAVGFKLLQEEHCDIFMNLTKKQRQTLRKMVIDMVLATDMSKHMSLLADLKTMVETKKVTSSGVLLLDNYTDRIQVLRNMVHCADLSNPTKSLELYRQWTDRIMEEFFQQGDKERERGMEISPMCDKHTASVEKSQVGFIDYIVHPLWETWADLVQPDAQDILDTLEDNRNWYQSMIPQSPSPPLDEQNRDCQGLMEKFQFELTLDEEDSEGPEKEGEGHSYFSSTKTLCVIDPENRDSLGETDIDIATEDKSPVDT
Chain of Cytochrome P450 1A2 (Homo sapiens) (P05177 whole entry, looked up): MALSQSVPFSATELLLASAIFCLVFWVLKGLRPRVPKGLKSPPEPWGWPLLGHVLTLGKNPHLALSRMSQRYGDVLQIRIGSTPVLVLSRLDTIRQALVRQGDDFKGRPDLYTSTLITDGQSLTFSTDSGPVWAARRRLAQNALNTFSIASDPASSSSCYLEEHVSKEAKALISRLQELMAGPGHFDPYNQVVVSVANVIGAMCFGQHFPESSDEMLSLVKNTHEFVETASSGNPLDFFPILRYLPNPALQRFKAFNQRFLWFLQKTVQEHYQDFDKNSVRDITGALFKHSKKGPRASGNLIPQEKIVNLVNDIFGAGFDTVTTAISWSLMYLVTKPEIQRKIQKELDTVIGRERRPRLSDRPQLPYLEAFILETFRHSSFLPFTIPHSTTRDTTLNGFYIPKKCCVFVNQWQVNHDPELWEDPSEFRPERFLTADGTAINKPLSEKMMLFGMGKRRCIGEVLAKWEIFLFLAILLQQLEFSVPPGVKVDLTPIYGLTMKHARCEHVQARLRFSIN
Chain of Muscarinic acetylcholine receptor M1 (Rattus norvegicus) (P08482 whole entry, looked up): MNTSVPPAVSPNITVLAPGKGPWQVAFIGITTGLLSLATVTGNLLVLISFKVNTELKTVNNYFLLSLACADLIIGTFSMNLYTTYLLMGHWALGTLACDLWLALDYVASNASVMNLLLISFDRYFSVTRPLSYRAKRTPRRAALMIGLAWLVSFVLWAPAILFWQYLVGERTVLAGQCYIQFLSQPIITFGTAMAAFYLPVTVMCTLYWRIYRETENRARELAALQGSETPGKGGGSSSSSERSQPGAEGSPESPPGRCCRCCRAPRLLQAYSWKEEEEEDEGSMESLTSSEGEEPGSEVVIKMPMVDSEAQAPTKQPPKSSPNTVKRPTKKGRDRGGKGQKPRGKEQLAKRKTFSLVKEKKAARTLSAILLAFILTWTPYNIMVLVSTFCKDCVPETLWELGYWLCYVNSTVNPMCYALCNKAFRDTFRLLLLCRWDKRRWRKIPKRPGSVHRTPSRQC

CC1(C)Cc2[nH]c(=O)c(C#N)cc2CS1
activity change, negative = inhibition [1]: 19.5%
activity change, negative = inhibition [2]: -1.45%
activity, negative = inhibition [3]: 10.8%

CN1C(=O)C2(c3ccccc31)C1CCCC=C1C(C#N)=C(N)C2(C#N)C#N (stereo not given)
activity change, negative = inhibition [1]: -21.4%
activity change, negative = inhibition [2]: -15.5%
activity, negative = inhibition [3]: -7.56%

CO[C@H]1C[C@@H]2CC[C@@H](C)[C@@](O)(O2)C(=O)C(=O)N2CCCC[C@H]2C(=O)O[C@H]([C@H](C)C[C@@H]2CC[C@@H](O)[C@H](OC)C2)CC(=O)[C@H](C)C=C(C)[C@@H](O)[C@@H](OC)C(=O)[C@H](C)C[C@H](C)C=CC=CC=C1C
activity change, negative = inhibition [1]: 6.13%
activity change, negative = inhibition [2]: 24.7%
activity, negative = inhibition [3]: -28.8%

CO[C@H]1C=CO[C@@]2(C)Oc3c(C)c(O)c4c(O)c(c(C=NN5CCN(C)CC5)c(O)c4c3C2=O)NC(=O)C(C)=CC=C[C@H](C)[C@H](O)[C@@H](C)[C@@H](O)[C@@H](C)[C@H](OC(C)=O)[C@@H]1C
activity change, negative = inhibition [1]: -3.11%
activity change, negative = inhibition [2]: 18.4%
activity, negative = inhibition [3]: 1.14%

O[Si@](CCCN1CCCCC1)(c1ccc(F)cc1)C1CCCCC1
activity change, negative = inhibition [1]: 11.3% [at 38 µM]
Potency [4]: inactive
activity, negative = inhibition [3]: 1.42% [at 38 µM]
Potency [5]: > 46 µM
Potency [6]: inactive
Potency [7]: inactive
Potency [8]: inactive
Potency [9]: 0.178 µM (active)
Potency [10]: 1.41 µM (active)
Potency [11]: inactive
outcome [12]: inactive
outcome [13]: inactive
outcome [14]: inactive

COc1cc2nc(N3CC=[N+](C(=O)c4ccco4)CC3)nc(N)c2cc1OC
activity change, negative = inhibition [1]: -19.6% [at 38 µM]
Potency [4]: 12.6 µM (active)
Potency [5]: > 46 µM
Potency [15]: > 46 µM
Potency [6]: inactive
Potency [7]: inactive
Potency [11]: inactive
outcome [12]: inactive
outcome [13]: inactive
outcome [14]: inactive

CCCCNc1nc2c(c(=O)n(C)c(=O)n2C)n1Cc1cccc(OC)c1
activity change, negative = inhibition [1]: -11.7%
activity change, negative = inhibition [2]: 2.13%
activity, negative = inhibition [3]: -17%

CCCCCCCCCCCCCCCCCCOC[C@@H](COP(=O)([O-])OCC[N+](C)(C)C)OC
activity change, negative = inhibition [1]: 29% [at 38 µM]
Potency [4]: inactive
activity, negative = inhibition [3]: 4.35% [at 38 µM]
Potency [5]: > 46 µM
Potency [15]: > 46 µM
Potency [6]: inactive
Potency [7]: inactive
Potency [16]: inactive
Potency [11]: inactive
outcome [12]: inactive
outcome [13]: inactive
outcome [14]: inactive
